Bioassay records from PubChem BioAssay.
Ba/F3 V617F tox – reduce viability of Ba/F3 cells dependent on JAK2V617F. Ba/F3 EpoR-JAK2V617F viability, ATP luminescence. inhibition, % at 5.6 µM. 220,000 compounds, 1.1% hits;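 active = inhibition above the campaign mean plus 3 SD over all tested compounds, cut at about 24% in these data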;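 note: cytokine-independent growth of Ba/F3 cells driven by EpoR plus mutant JAK2; 0% = DMSO-treated cells and 100% = JAK inhibitor I control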
IEC-6 cytotox – counter-screen for KLF5 inhibitors: cytotoxicity in IEC-6 cells; IEC-6 cytotoxicity, luminescence viability; inhibition, % at 5 µM; 290,000 compounds, 0.78% hits; AID 1825;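 note: 0% = plate median of test compound wells and 100% = cytotoxic reference compound wells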
APP transl inh – APP translation inhibition; SH-SY5Y APP 5'UTR-luciferase reporter, luminescence; inhibition, % at 2 µM; 190,000 compounds, 0.82% hits; AID 1285;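 active = inhibition above a set limit, derived from the sample mean plus 3 SD, cut at about 45% in these data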
KLF5 inh – inhibitors of KLF5 expression. inhibition, % at 5 µM. DLD-1 KLF5 promoter-luciferase reporter, luminescence. 290,000 compounds, 0.23% hits;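 active = inhibition above a per-plate limit of that plate's mean compound inhibition plus 3 SD, cut at about 60% in these data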;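 note: 0% = DMSO wells and 100% = LY294002 at 200 µM; higher means less KLF5 promoter-driven luciferase light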
BaF3 tox – parental Ba/F3 viability inhibition as JAK2V617F counter-screen; CellTiter-Glo ATP luminescence; inhibition, % at 5.6 µM; 220,000 compounds, 1.1% hits; AID 1486;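 active = inhibition above a per-campaign cutoff, the mean inhibition of all tested compounds plus 3 SD, cut at about 27% in these data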;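 note: 0% = DMSO wells and 100% = JAK Inhibitor I control wells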
IEC-6 cytotox cf – IEC-6 cytotoxicity, confirmation assay; shares compounds with IEC-6 cytotox; AID 1907; inhibition, % at 5 µM; 1,900 compounds, 63% hits; IEC-6 rat intestinal epithelial viability, luminescence;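 note: 0% = vehicle and 100% = reference cytotoxic drug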
* marks the source's active call; other numbers are inactive results; . = no result shown; ! = a repeat was not active. This is a sample that favours compounds with a hit; in the whole collection about 1.9% have one here. Cut-off read from the data, not from the text of the source, unless noted: active = inhibition above about 22%; inactive = the rest.

SMILES	Ba/F3 V617F tox	IEC-6 cytotox	APP transl inh	KLF5 inh	BaF3 tox	IEC-6 cytotox cf
O=C(Cc1ccccc1)NCc1ccc(-n2cccc2)cc1	8	5	1	-20	5	.
CC(C)(C)c1ccc(C2CC2C(=O)N/N=C\c2ccc[nH]2)cc1 (stereo unspecified)	100*	58*	80*	-39	75*	89*
Cc1ccc(-c2cc(C(=O)N/N=C/c3c[nH]c4ccccc34)[nH]n2)cc1	57*	43*	76*	14	58*	52*
CCCc1c(C)nn(C(=O)/C(C#N)=N/Nc2ccccc2[N+](=O)[O-])c1C	-2	-1	-64	-24	4	.
CC1CCC(C(C)C)C(OC(=O)Cn2c(-c3ccccc3)[n+](C)c3ccccc32)C1 (stereo unspecified)	101*	28*!	-19	18	93*	18
O=C(NC(CC(=O)N1CCN(c2ccc([N+](=O)[O-])cc2)CC1)c1ccccc1)c1ccccc1Cl (stereo unspecified)	-2	1	10	-13	7	.
COc1c(Br)cc(Br)cc1/C=N/NC(=O)c1cccnc1	.	13	.	-9	.	.
CNC(C)C#Cc1c(-c2cc(OC)c(OC)c(OC)c2)noc1C (stereo unspecified)	.	0	.	17	.	.
COc1ccc(Nc2nc(-c3sc(C)nc3C)cs2)cc1	.	76*	.	44	.	56*
CCOC(=O)c1c(C)[nH]c(N=Nc2cccc(OC)c2)c1C	1	5	-253	-151	4	.
CCOc1ccc(C(C)=O)cc1N1C(=O)C2C3C=CC(O3)C2C1=O (stereo unspecified)	11	22*	18	-21	28*	1
Oc1c(Cl)cc(Cl)c2cccnc12	2	0	5	-7	6	.
Cc1cc2nc(-c3ccc[nH]c3=O)n(Cc3ccccc3F)c2cc1C	.	-2	.	-19	.	.
Cc1cccc(NC(=O)Cn2cc(C(=O)C3CC3)c3ccccc32)c1C	.	29*	.	-12	.	16
C=CCNCCOCCOc1ccccc1-c1ccccc1	-1	-2	-2	21	6	.
O=C(NCCSc1ccccn1)c1ccc(Cl)cc1	-1	-3	-209	-137	2	.
CCOc1ccccc1NC(=O)c1nc(S(=O)(=O)Cc2ccccc2)ncc1Cl	.	99*	.	34	.	11
COc1ccccc1OC(=O)Cc1cccc2ccccc12	.	4	.	-5	.	.
CN1CCc2c(sc(NC(=O)c3ccc([N+](=O)[O-])o3)c2C(N)=O)C1	.	101*	.	34	.	88*
CC(=O)c1cccc(OCc2cc(C(=O)N3C[C@@H](C)O[C@@H](C)C3)no2)c1	.	1	.	-72	.	.
O=C(COc1ccc(C(=S)N2CCCC2)cc1)Nc1ccccc1C(F)(F)F	.	-2	.	-16	.	.
O=C(C1c2ccccc2Oc2ccccc21)N1CCN(c2ccc(Cl)cc2)CC1	1	-2	-9	-28	4	.
COc1c(F)c(F)c(C(=O)Nc2ccc(-c3nc4ccccc4[nH]3)cc2)c(F)c1F	3	27*	-33	-28	0	5
CCC(CC)NC(=O)c1cc([N+](=O)[O-])ccc1N1CCOCC1	-5	-4	-1	-11	4	.
CC1c2cc3c(cc2CCN1C(=O)c1cccc(Cl)c1)OCCCO3 (stereo unspecified)	.	25*	.	-10	.	8
SMILES	Ba/F3 V617F tox	IEC-6 cytotox	APP transl inh	KLF5 inh	BaF3 tox	IEC-6 cytotox cf
C1=Nc2c(NCc3ccccc3)ncnc2Oc2ccccc21	4	26*	-13	-40	12	24*
Cn1cccc1/C=C1\SC(=Nc2ccccc2)NC1=O	76*	68*	.	39	72*	57*
COc1cc(OC)c(C2=NOC(C(=O)NCc3cccs3)C2)cc1Cl (stereo unspecified)	6	42*	21	21	19	41*
Cc1[nH]c2ccccc2c1/C=N/Nc1nncn1N	7	102*	-134	-27	4	-14
O=c1oc2ccccc2c(Nc2cccc3ccccc23)c1[N+](=O)[O-]	0	10	1	20	6	.
CCn1c(Cl)c(C=O)s/c1=N\S(=O)(=O)c1ccccc1	99*	96*	.	22	103*	91*
COC(=O)Cc1c(C)c2ccc(OC3CCCCC3=O)c(C)c2oc1=O (stereo unspecified)	.	6	.	-61	.	.
COc1cc(/C=N/NC(=O)c2ccccn2)ccc1OC(=O)c1cccs1	.	0	.	-66	.	.
COc1ccc(CNC(=O)N2CCN(c3ccccc3OC)CC2)cc1	.	4	.	-13	.	.
Cc1ccc(S(=O)(=O)Nc2ccccc2-c2ccccc2)cc1	69*	55*	90*	54	71*	51*
